Molecules are shown by their SMILES. Results filed as inconclusive are left out. Values without a mark were called inactive. Active and inactive are the calls of the source. Calls come from the whole dose curve; as a rule, active = well fitted cell-killing curve with a large enough effect in the repeat runs; inconclusive = weak or mixed curves, or effect the other way; inactive = flat fitted curve, though single readings scatter.
% is set by controls: 0 for no effect and ±100 for the full control effect; potency is the fitted concentration of half-maximal effect.

The assay in a line: qHTS RealTime-Glo MT Cell Viability Assay in HEK293 cells - 40 hour (AID 1224874). Note: nearly all actives have a fitted effect of over 50% in size. The following applies: RealTime-Glo luminescence; max response: active compounds read low. The method, boiled down: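 600 cells/well were plated with the nonlytic NanoLuc/prosubstrate reagent, pre-incubated 5 h, then given 23 nL of compound in DMSO. Incubation at 37 C for 40 h, with luminescence from viable-cell-reduced substrate read repeatedly from 0 h.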
On to `C=CCCC`, for which the max response is 18%.

As to `CC(C)(C)c1ccc(CCC=O)cc1`, the max response is 3.22%.

In the case of `O=C(Nc1ccccc1)c1cc([N+](=O)[O-])ccc1Cl`, the max response was -23.2%.

As to `CC(C)=CCC[C@H](C)CCO`, the max response was -1.49%.

In the case of `CC(=O)Nc1ccn(C2COC(COC(=O)c3ccccc3)O2)c(=O)n1` (centres undefined), the max response is 3.96%.

As for `N#C[C@@H]1CC(F)(F)CN1C(=O)CNC1CC2CCC(C1)N2c1ncccn1` (some centres undefined), the max response is 1.88%.

In the case of `CC(C)=CCCC(C)C=O` (centres undefined), the max response was 3.8%.

In the case of `C=CC(=O)NC(C)(C)C`, the max response was 1.33%.

For the compound `C1=COCCC1`, the max response is 1.01%.

In the case of `CCOC(OCC)OCC`, the max response is -1.36%.

Regarding `[O-][n+]1ccc(Cl)cc1`, the max response is 17.4%.

As to `CC1(C)C(=O)NC(=O)N1CO`, the max response was 9.14%.

`CCCCCCCCS`: the max response is 7.45%.

`O=C(NC1CCN(CCc2c[nH]c3ccccc23)CC1)c1ccccc1`: the Potency is 9.52 µM (active).

In the case of `CCC(C(=O)O)c1ccc(N2Cc3ccccc3C2=O)cc1` (centres undefined), the max response was -1.19%.

Turning to `Cc1ccccc1CCO`, the max response was 5.71%.

Turning to `O=c1[nH]nc(-c2ccc([N+](=O)[O-])o2)o1`, the max response was -1.91%.

With `CCC(=O)O[C@]1(C(=O)COC)[C@@H](C)C[C@H]2[C@@H]3CCC4=CC(=O)C=C[C@]4(C)C3(F)[C@@H](O)C[C@@]21C` (some centres undefined), the max response was -19.2%.

As for `O=C(OCCOCCOCCOC(=O)c1ccccc1)c1ccccc1`, the max response was 13.2%.

`COC(=O)c1cc(Cl)ccc1[N+](=O)[O-]`: the max response was -14.8%.

For the compound `Cc1cccc(C)c1NC(=O)CN1CCCC1`, the max response was 8.7%.

On to `COC(=O)/C=C/C(C)=C\C=C\C(C)=C\C=C\C=C(C)\C=C\C=C(C)\C=C\C(=O)O`, for which the max response was 1.87%.

As to `CCc1ccc(C(=O)C(C)CN2CCCCC2)cc1` (centres undefined), the max response is 7.68%.

Take `OCCOc1cccc(OCCO)c1`: the max response was 12.3%.

Turning to `C=CC(C)(O)CC/C=C(/C)CCC=C(C)C` (centres undefined), the max response is 0.65%.

Turning to `O=C(OC1C[C@H]2CC[C@@H](C1)[N+]21CCCC1)C(O)(c1ccccc1)c1ccccc1` (some centres undefined), the max response was 0.515%.

For `CC(C)(Cc1c[nH]c2ccccc12)NCC(O)COc1ccccc1C#N` (centres undefined), the Potency was 19 µM (active).

`CNc1ccccc1`: the max response is 4.77%.

Regarding `CCCCCCC/C=C/C=O`, the max response is 6.61%.

Take `NCCOCCOCCN`: the max response is -14%.

On to `FC1(F)C(F)(F)C(F)(F)C2(F)C(F)(C1(F)F)C(F)(F)C(F)(F)C1(F)C(F)(F)C(F)(F)C(F)(F)C(F)(F)C12F` (centres undefined), for which the max response is 0.279%.

In the case of `COc1ccnc2c1CCCCC2S(=O)c1nc2ccccc2[nH]1` (centres undefined), the Potency is 7.56 µM (active).

Take `CCCCCCCCCCCCCCCCN`: the max response was 11.5%.

On to `FC(F)(Cl)C(F)(Cl)Cl`, for which the max response was 10.2%.

With `Cc1cc(C)c(C)c(O)c1`, the max response was 0.904%.

For `CC(=O)c1cccnc1`, the max response is -6.53%.

As to `Cc1c(Cl)cccc1[N+](=O)[O-]`, the max response is -7.04%.

As for `CCN(CC)CC(=O)OCC(=O)[C@@]1(O)CC[C@H]2[C@@H]3CCC4=CC(=O)CC[C@]4(C)[C@H]3[C@@H](O)C[C@@]21C`, the max response is -1.53%.

Take `CCCc1ccc(OC)cc1`: the max response was 11.9%.

Values taken from PubChem BioAssay (Tox21).
